Read-out in assay [1]: Tumor necrosis factor receptor superfamily member 6 (Homo sapiens) (UniProt P25445)
The assay is described as follows: LTEA_HepaRG_FAS: Life Technologies and Expression Analysis (LTEA) Assay for Fas cell surface death receptor (FAS) using HepaRG (AID 2283447). The following applies: mRNA level, 48 h; actives raise or lower the signal. Summed up: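 FAS transcript level was measured by TaqMan qRT-PCR against three housekeeping genes after 48 h chemical exposure. Cells were HepaRG, 0.5% DMSO vehicle, with a top concentration of 100 uM and half-log dilutions over eight points, in duplicate.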

Read-out in assay [2]: flavin-containing dimethylaniline monooxygenases 3 (FMO3), FMO3 (gene 2328)
The assay is described as follows: LTEA_HepaRG_FMO3: Life Technologies and Expression Analysis (LTEA) Assay for flavin-containing dimethylaniline monooxygenases 3 (FMO3) using HepaRG (AID 2283453). The following applies: mRNA level, 48 h; actives raise or lower the signal. Summed up:
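Eight-point concentration-response in serum-free HepaRG cultures (top 100 uM, 0.5% DMSO, 48 h). Read-out: FMO3 mRNA level normalized to three endogenous control genes, fitted bidirectionally versus vehicle.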

Read-out in assay [3]: Cytochrome P450 (CYP1A1), CYP1A1 (gene 1543)
The assay is described as follows: LTEA_HepaRG_CYP1A1: Life Technologies and Expression Analysis (LTEA) Assay for Cytochrome P450 (CYP1A1) using HepaRG (AID 2283454). As to conditions: mRNA level, 48 h; actives raise or lower the signal. Summed up: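 Differentiated human HepaRG cells, after 48 h plating, exposed in duplicate for 48 h in serum-free induction medium to 8 half-log concentrations up to 100 uM in 0.5% DMSO. CYP1A1 mRNA by qRT-PCR, normalized to ACTB/GAPDH/POLR2A; bidirectional fit versus DMSO.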

Read-out in assay [4]: CFLAR gene, CFLAR (gene 8837)
As to the kind of experiment: LTEA_HepaRG_CFLAR: Life Technologies and Expression Analysis (LTEA) Assay for CFLAR gene using HepaRG (AID 2283455). The following applies: mRNA level, 48 h; actives raise or lower the signal. Summed up:
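Transcript level by qRT-PCR (normalized to ACTB, GAPDH and POLR2A) after 48 h chemical exposure of HepaRG cells, top concentration 100 uM with half-log steps, 0.5% DMSO vehicle, duplicates; fitted bidirectionally against DMSO baseline.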

Read-out in assay [5]: Forkhead box O1 (FOXO1), FOXO1 (gene 2308)
The assay is described as follows: LTEA_HepaRG_FOXO1: Life Technologies and Expression Analysis (LTEA) Assay for Forkhead box O1 (FOXO1) using HepaRG (AID 2283456). The following applies: mRNA level, 48 h; actives raise or lower the signal. Summed up: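 FOXO1 transcript quantified by qRT-PCR after 48 h chemical exposure (top 100 uM, half-log steps, 0.5% DMSO) of HepaRG cells, housekeeping-normalized (ACTB/GAPDH/POLR2A). Changes fitted in both directions relative to vehicle.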

A short description of assay [6]: CEETOX_H295R_TESTO: CeeTox H295R High-throughput Steroidogenesis Assay for Testosterone (TESTO) (AID 2283457).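 Note: cells exposed to chemicals for 48 h before medium collection.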 As to conditions: actives raise or lower the signal. Summed up:
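H295R adrenal cells, passage ≤10, exposed to chemicals for 48 h. Testosterone in medium measured by MTBE extraction and HPLC-MS/MS against a 7-point standard curve. Bidirectional fit versus DMSO; MTT viability checked in the same wells.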

Read-out in assay [7]: growth arrest and DNA damage 45 (GADD45A), GADD45A (gene 1647)
The assay is described as follows: LTEA_HepaRG_GADD45A: Life Technologies and Expression Analysis (LTEA) Assay for growth arrest and DNA damage 45 (GADD45A) using HepaRG (AID 2283458). As to conditions: mRNA level, 48 h; actives raise or lower the signal. Summed up:
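HepaRG, 48 h exposure, 8 conc. (top 100 uM, half-log steps), 0.5% DMSO vehicle, duplicates. Read-out: qRT-PCR mRNA level, housekeeping-normalized (ACTB/GAPDH/POLR2A). Curves fit bidirectionally vs DMSO baseline.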

Read-out in assay [8]: Forkhead box O3 (FOXO3), FOXO3 (gene 2309)
The assay is described as follows: LTEA_HepaRG_FOXO3: Life Technologies and Expression Analysis (LTEA) Assay for Forkhead box O3 (FOXO3) using HepaRG (AID 2283459). The following applies: mRNA level, 48 h; actives raise or lower the signal. Summed up: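 FOXO3 transcript measured by qRT-PCR (normalized to ACTB, GAPDH, POLR2A) after 48 h exposure of HepaRG cells in serum-free induction medium. Duplicates, eight half-log concentrations up to 100 uM, 0.5% DMSO; gain or loss fitted against DMSO.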

Read-out in assay [9]: ABC Transporter (ABCB1), ABCB1 (gene 5243)
As to the kind of experiment: LTEA_HepaRG_ABCB1: Life Technologies and Expression Analysis (LTEA) Assay for ABC Transporter (ABCB1) using HepaRG (AID 2283460). The following applies: mRNA level, 48 h; actives raise or lower the signal. Summed up: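 ABCB1 transcript level measured by TaqMan qRT-PCR against three housekeeping genes after 48 h chemical exposure of differentiated HepaRG cells. Top concentration 100 uM, half-log steps, eight points, 0.5% DMSO vehicle; bidirectional fit relative to DMSO.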

Read-out in assay [10]: growth arrest and DNA damage 45 (GADD45B), GADD45B (gene 4616)
As to the kind of experiment: LTEA_HepaRG_GADD45B: Life Technologies and Expression Analysis (LTEA) Assay for growth arrest and DNA damage 45 (GADD45B) using HepaRG (AID 2283461). The following applies: mRNA level, 48 h; actives raise or lower the signal. Summed up: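 Differentiated human HepaRG cells in serum-free induction medium exposed 48 h in duplicate to eight concentrations, top 100 uM, half-log steps, 0.5% DMSO. GADD45B mRNA by TaqMan qRT-PCR, normalized to ACTB, GAPDH, POLR2A; bidirectional fit versus DMSO.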

Read-out in assay [11]: ABC Transporter (ABCC3), ABCC3 (gene 8714)
As to the kind of experiment: LTEA_HepaRG_ABCC3: Life Technologies and Expression Analysis (LTEA) Assay for ABC Transporter (ABCC3) using HepaRG (AID 2283462). As to conditions: mRNA level, 48 h; actives raise or lower the signal. Summed up: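 Differentiated human HepaRG cells exposed 48 h in serum-free induction medium, 0.5% DMSO vehicle, 8-point half-log series to 100 uM in duplicate. ABCC3 mRNA by qRT-PCR, normalised to ACTB, GAPDH, POLR2A; bidirectional fit vs DMSO.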

Read-out in assay [12]: ABC Transporter (ABCB11), ABCB11 (gene 8647)
The assay is described as follows: LTEA_HepaRG_ABCB11: Life Technologies and Expression Analysis (LTEA) Assay for ABC Transporter (ABCB11) using HepaRG (AID 2283463). As to conditions: mRNA level, 48 h; actives raise or lower the signal. Summed up: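 ABCB11 transcript levels quantified by TaqMan qRT-PCR against three housekeeping genes after 48 h chemical exposure of HepaRG cultures. Concentrations up to 100 uM in half-log steps, 0.5% DMSO vehicle; both induction and suppression scored.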

Read-out in assay [13]: ABC Transporter (ABCC2), ABCC2 (gene 1244)
The assay is described as follows: LTEA_HepaRG_ABCC2: Life Technologies and Expression Analysis (LTEA) Assay for ABC Transporter (ABCC2) using HepaRG (AID 2283464). As to conditions: mRNA level, 48 h; actives raise or lower the signal. Summed up: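 Differentiated HepaRG cells in serum-free induction medium exposed 48 h to eight half-log concentrations up to 100 uM, 0.5% DMSO, in duplicate. ABCC2 mRNA measured by qRT-PCR (TaqMan, Fluidigm), normalized to ACTB, GAPDH and POLR2A. Fitted in both directions against DMSO.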

Read-out in assay [14]: Broad substrate specificity ATP-binding cassette transporter ABCG2 (Homo sapiens) (UniProt Q9UNQ0)
The assay is described as follows: LTEA_HepaRG_ABCG2: Life Technologies and Expression Analysis (LTEA) Assay for ABC Transporter (ABCG2) using HepaRG (AID 2283465). As to conditions: mRNA level, 48 h; actives raise or lower the signal. Summed up: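 ABCG2 transcript was quantified by TaqMan qRT-PCR against three housekeeping genes in HepaRG cells. Cells were treated in duplicate for 48 h across an 8-point half-log series up to 100 uM, with 0.5% DMSO vehicle. Gain or loss versus DMSO was fit.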

Read-out in assay [15]: ATP-citrate lyase (ACLY), ACLY (gene 47)
As to the kind of experiment: LTEA_HepaRG_ACLY: Life Technologies and Expression Analysis (LTEA) Assay for ATP-citrate lyase (ACLY) using HepaRG (AID 2283466). As to conditions: mRNA level, 48 h; actives raise or lower the signal. Summed up:
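ACLY mRNA quantified by qRT-PCR on Fluidigm arrays against three housekeeping genes, after 48 h chemical treatment of HepaRG cells (top concentration 100 uM, half-log steps, 0.5% DMSO vehicle). Up- or down-regulation fitted relative to DMSO.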

Read-out in assay [16]: Peroxisomal acyl-coenzyme A oxidase 1 (ACOX1) gene, ACOX1 (gene 51)
As to the kind of experiment: LTEA_HepaRG_ACOX1: Life Technologies and Expression Analysis (LTEA) Assay for Peroxisomal acyl-coenzyme A oxidase 1 (ACOX1) gene using HepaRG (AID 2283467). The following applies: mRNA level, 48 h; actives raise or lower the signal. Summed up: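 ACOX1 transcript levels were quantified by TaqMan qRT-PCR against three housekeeping genes after 48 h chemical exposure of differentiated human HepaRG cells. Exposure used eight half-log steps topping at 100 uM, 0.5% DMSO vehicle, in duplicate. Bidirectional curve fits were made relative to DMSO.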

Read-out in assay [17]: Alkaline Phosphatase, Placental (ALPP) gene, ALPP (gene 250)
As to the kind of experiment: LTEA_HepaRG_ALPP: Life Technologies and Expression Analysis (LTEA) Assay for Alkaline Phosphatase, Placental (ALPP) gene using HepaRG (AID 2283468). The following applies: mRNA level, 48 h; actives raise or lower the signal. Summed up: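 HepaRG cells plated 48 h, then exposed in duplicate for 48 h in serum-free induction medium to 8-point half-log series from 100 uM in 0.5% DMSO. ALPP mRNA by TaqMan qRT-PCR, normalized to ACTB/GAPDH/POLR2A; bidirectional fit versus DMSO.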

Read-out in assay [18]: Bcl-2 (BAD) gene, BAD (gene 572)
As to the kind of experiment: LTEA_HepaRG_BAD: Life Technologies and Expression Analysis (LTEA) Assay for Bcl-2 (BAD) gene using HepaRG (AID 2283469). As to conditions: mRNA level, 48 h; actives raise or lower the signal. Summed up:
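Read-out: qRT-PCR of BAD mRNA, normalized to three housekeeping genes. Human HepaRG cultures got 48 h chemical exposure in 0.5% DMSO, duplicate eight-point half-log series topping at 100 uM. Gain or loss of signal fitted versus DMSO vehicle.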

Read-out in assay [19]: Bcl-2 (BAX) gene, BAX (gene 581)
As to the kind of experiment: LTEA_HepaRG_BAX: Life Technologies and Expression Analysis (LTEA) Assay for Bcl-2 (BAX) gene using HepaRG (AID 2283470). The following applies: mRNA level, 48 h; actives raise or lower the signal. Summed up:
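qRT-PCR read-out of BAX mRNA, normalized to three housekeeping genes, after 48 h chemical exposure of human HepaRG cells in serum-free induction medium; eight-point half-log series, top 100 uM, 0.5% DMSO vehicle; bidirectional fit versus DMSO.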

Read-out in assay [20]: Cyclin D2 (CCND2), CCND2 (gene 894)
As to the kind of experiment: LTEA_HepaRG_CCND2: Life Technologies and Expression Analysis (LTEA) Assay for Cyclin D2 (CCND2) using HepaRG (AID 2283449). As to conditions: mRNA level, 48 h; actives raise or lower the signal. Summed up: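 CCND2 transcript levels, quantified by qRT-PCR and normalised to three housekeeping genes, were fitted bidirectionally against 0.5% DMSO. HepaRG cultures were dosed 48 h in duplicate with an 8-point half-log series up to 100 uM.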

Calls of active or inactive are those of the source. Rule for the calls: active = hit-call score of the fitted dose curve at least 0.9, where 1 is the maximum; inactive = score below 0.9.

Chain of Broad substrate specificity ATP-binding cassette transporter ABCG2 (Homo sapiens) (Q9UNQ0 whole entry, looked up): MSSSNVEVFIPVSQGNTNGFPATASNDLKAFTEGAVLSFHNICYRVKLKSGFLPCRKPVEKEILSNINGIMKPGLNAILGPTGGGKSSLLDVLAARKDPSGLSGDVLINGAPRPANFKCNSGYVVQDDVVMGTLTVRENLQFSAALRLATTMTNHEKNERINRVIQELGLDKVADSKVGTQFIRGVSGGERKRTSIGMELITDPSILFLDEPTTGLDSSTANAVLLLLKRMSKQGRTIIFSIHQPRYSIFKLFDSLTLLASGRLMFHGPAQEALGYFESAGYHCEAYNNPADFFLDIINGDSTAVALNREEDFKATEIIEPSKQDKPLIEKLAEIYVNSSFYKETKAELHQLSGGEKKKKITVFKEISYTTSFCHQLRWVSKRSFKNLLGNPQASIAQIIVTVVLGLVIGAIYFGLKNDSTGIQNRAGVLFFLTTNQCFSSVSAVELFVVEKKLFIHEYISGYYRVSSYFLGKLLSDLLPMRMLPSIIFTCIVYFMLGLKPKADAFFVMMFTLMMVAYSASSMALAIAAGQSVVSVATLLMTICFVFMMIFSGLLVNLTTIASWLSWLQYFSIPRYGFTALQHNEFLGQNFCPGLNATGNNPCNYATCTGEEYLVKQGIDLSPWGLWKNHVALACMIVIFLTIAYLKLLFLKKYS

Regarding `CCOP(=S)(OCC)Oc1nc(Cl)c(Cl)cc1Cl`, the call in [1], in assay [2], in [4], in [5], in [7] and in assay [8] was inactive. Besides, the call in assay [9], in [10], in assay [11], in assay [12], in assay [13] and in [14] was inactive. The molecule was called inactive in assay [15], in [16], in assay [17], in assay [18] and in [19]. In addition, the AC50 in [3] was 34.4 µM (active); in assay [6] it was 62.6 µM (active).
Take `CC12CC1(C)C(=O)N(c1cc(Cl)cc(Cl)c1)C2=O` (stereo not drawn): the molecule was classed as inactive in [1], in assay [20], in [2], in assay [3], in assay [4] and in assay [5]. Further, the outcome in [8], in [10], in assay [11], in assay [13], in assay [14] and in assay [15] was inactive. Besides, the outcome in assay [17], in assay [18] and in [19] was inactive. In addition, the AC50 in assay [6] is 25.4 µM (active); in assay [9], 8.58 µM (active); in [12], 6.92 µM (active); in assay [16] it was 13.1 µM (active).

As usually defined, the AC50 is the concentration giving half of the maximal activity seen.

The values are drawn from PubChem BioAssay (EPA / NIEHS).
